Source: PubChem (The Scripps Research Institute Molecular Screening Center)
Most compounds without a hit are left out; they make up all but 2.9% or so of the library.
ADAM17 inh = inhibits human ADAM17 | P78536 | recombinant ADAM17, EDANS/DABCYL FRET peptide cleavage | inhibition, % at 6.95 µM | 0.83% of 370,000 active | AID 720648;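 active = inhibition above the mean of compounds lying between control limits plus 3 SD, set per campaign, cut at about 8.5% in these data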;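 note: 0% = DMSO-only wells as the low control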
KLK7 zymogen act = activators of human kallikrein-7 zymogen; purified proKLK7, EDANS-DABCYL substrate fluorescence; 100% is mature enzyme control, 0% vehicle; activation, % at 7 µM; 0.9% of 370,000 active;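 active = activation above the mean of all tested compounds plus 3 SD, computed per campaign excluding outliers beyond control limits, cut at about 13% in these data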
PLCb3 inh = PLC-beta3 (human) inhibition, primary screen; Q01970; Purified PLC-beta3, fluorogenic substrate, fluorescence; inhibition, % at 12.2 µM; 0.18% of 370,000 active; AID 720704; in the data active = inhibition above about 11%;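 note: 0% = median of compound wells on plate and 100% = full blocker control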
PLCg1 inh = PLC-gamma1 (human) inhibition, primary screen; P19174; purified PLC-gamma1, fluorogenic substrate, fluorescence; inhibition, % at 12.2 µM; 0.84% of 370,000 active; in the data active = inhibition above about 9.5%
ADAM10 inh = inhibitors of human ADAM10; AID 720582; recombinant ADAM10, EDANS/DABCYL FRET peptide cleavage, 3 h; O14672; inhibition, % at 7 µM; 0.62% of 370,000 active;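 active = inhibition above a per-campaign cutoff equal to the mean of compounds falling between control-based bounds plus 3 SD, cut at about 20% in these data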;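 note: 0% = DMSO wells while the 100% control is not disclosed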
Target sequence (O14672 214-748 limits assumed): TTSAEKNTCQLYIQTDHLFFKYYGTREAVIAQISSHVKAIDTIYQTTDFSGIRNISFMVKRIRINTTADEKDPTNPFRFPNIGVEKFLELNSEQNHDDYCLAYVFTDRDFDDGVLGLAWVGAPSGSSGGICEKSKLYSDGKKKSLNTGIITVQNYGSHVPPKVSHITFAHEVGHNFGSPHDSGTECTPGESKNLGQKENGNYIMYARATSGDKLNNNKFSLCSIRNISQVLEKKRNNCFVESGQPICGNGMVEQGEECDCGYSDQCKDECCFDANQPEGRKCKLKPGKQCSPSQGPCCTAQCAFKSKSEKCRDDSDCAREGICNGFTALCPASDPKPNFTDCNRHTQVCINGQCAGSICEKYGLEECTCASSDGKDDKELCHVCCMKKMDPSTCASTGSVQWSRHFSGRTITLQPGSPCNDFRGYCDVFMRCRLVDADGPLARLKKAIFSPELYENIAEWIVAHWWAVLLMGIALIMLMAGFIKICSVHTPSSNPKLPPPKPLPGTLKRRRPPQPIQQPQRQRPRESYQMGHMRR
ADAM10 ctr = ADAM10 inhibition, counter-screen for ADAM17 exosite hits; shares compounds with ADAM17 inh; recombinant ADAM10, EDANS/DABCYL FRET peptide cleavage, 3 h; inhibition, % at 6.95 µM; 47% of 2,900 active;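 active = mean inhibition over the triplicate runs exceeds the activity threshold set in the earlier primary screen, cut at about 20% in these data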;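 note: 0% = DMSO wells and 100% = marimastat wells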
ADAM17 confirm = human ADAM17 inhibition, confirmation; inhibition, % at 6.95 µM; 65% of 2,900 active; shares compounds with ADAM17 inh; recombinant ADAM17, EDANS/DABCYL QFRET peptide cleavage;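 active = mean inhibition across replicates above the hit cutoff set in the primary screen, cut at about 8.5% in these data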;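 note: 0% = DMSO wells and 100% = marimastat wells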
An asterisk follows results filed as active; i = inactive; . = not tested or not shown.

SMILES | ADAM17 inh | KLK7 zymogen act | PLCb3 inh | PLCg1 inh | ADAM10 inh | ADAM10 ctr | ADAM17 confirm
COC(=O)C1=C(C)N(Cc2cccc(C(F)(F)F)c2)C(=NCc2ccc3c(c2)OCO3)NC1c1ccc(F)cc1 (stereo not given) | 9.9* | 0 | 0 | 7 | -7 | 19 | 12*
Cc1ccccc1-n1nc2c(c1NC(=O)c1ccc(S(=O)(=O)N(C)C)cc1)CSC2 | 13* | -1 | 2 | 8 | 18 | 18 | 9.4*
COc1ccc(-n2c(=S)[nH]c3c(oc4ccccc43)c2=O)cc1 | 9.2* | -1 | 0 | 0 | 6 | 3 | 6
O=C(COc1ccc(/C=N/NS(=O)(=O)c2ccccc2)cc1)NCc1ccccc1 | -1 | 0 | 2 | 5 | 4 | . | .
O=c1oc2ccccc2c2c1ccc1ccccc12 | -148 | -9 | -83 | -59 | i | . | .
O=C(OC1CCOC1=O)c1cc(-c2ccc(Br)cc2)nc2ccccc12 (stereo not given) | -4 | 0 | -12 | 6 | -17 | . | .
COc1c(Cl)cc(C(=O)NCc2ccco2)cc1Cl | -2 | 1 | -7 | 2 | 6 | . | .
N#Cc1ccc(Cn2ccc3ccc(-c4ccc5ccn(C(=O)C6CCCCC6)c5c4)cc32)cc1 | -10 | -1 | -143 | -103 | -27 | . | .
O=C(Nc1cccc(C(F)(F)F)c1)NC1CCCCC1 | 4 | -1 | 6 | 4 | 5 | . | .
CN(CCO)c1cccc2c1S(=O)(=O)N(Cc1cn(Cc3cccc(F)c3)nn1)Cc1ccccc1O2 | -3 | 0 | -4 | 1 | -13 | . | .
CC(NC(=O)c1ccc(Br)cc1)c1ccc2c(c1)CCCC2 (stereo not given) | 1 | 0 | 6 | 6 | 1 | . | .
COc1ccc(CC(=O)N2CCC(c3ccccc3)C2)cc1 (stereo not given) | 2 | 0 | -1 | 0 | 4 | . | .
CCNC(=S)N/N=C/c1cn(Cc2ccccc2F)c2ccccc12 | 9.1* | -3 | 0 | 8 | 12 | 18 | 20*
CCN1C(=O)[C@H]2[C@@H](c3ccc(-c4ccc(C(C)=O)cc4)cc3)N3CCC[C@@]3(C(=O)OC)[C@H]2C1=O | 9.7* | 1 | -3 | -2 | 16 | -9 | 0
COc1cccc(C2CC(c3ccc(Br)cc3)=NN2C(=O)c2ccncc2)c1OC (stereo not given) | -1 | 1 | -3 | 1 | -12 | . | .
COc1ccc(C2Nc3ccccc3C(=O)N2NS(=O)(=O)c2ccc(C)cc2)c(OC)c1 (stereo not given) | -83 | 8 | -223 | -153 | -256 | . | .
Cc1cccc(Nc2ncccc2C(=O)NCc2cccs2)c1C | 10* | 0 | 4 | 4 | 16 | 27* | 15*
Cc1ccc(NC(=O)C2CC3CCC2C3)c(C)c1 (stereo not given) | -4 | . | 0 | 2 | -9 | . | .
O=C(COC(=O)/C=C/c1ccc(OC(F)F)cc1)Nc1ccc(S(=O)(=O)N2CCCC2)cc1 | 9.8* | 1 | 1 | -1 | 18 | 18 | 13*
CCCCNS(=O)(=O)c1ccc(NC(=O)C(Sc2ccccc2)c2ccccc2)cc1 (stereo not given) | 17* | 1 | 7 | 5 | 38* | 46* | 27*
Cc1ccc(NC(=O)C(OC(=O)c2ccccc2Cl)c2ccccc2)cc1Cl (stereo not given) | 9.3* | 0 | 5 | 4 | 15 | 31* | 21*
Cc1ccc(-n2c(SCc3cccc(F)c3)nc3sc4c(c3c2=O)CCCC4)cc1 | -1 | 0 | 4 | 3 | 6 | . | .
CCCn1nc([N+](=O)[O-])c(C(C#N)c2nc3ccccc3s2)c(Cl)c1=O (stereo not given) | 8.6* | 0 | -2 | 3 | 20 | 24* | 18*
COc1ccc2c(c1)C(=O)N1[C@H]3c4cc(C)ccc4OC[C@@H]3[C@H](c3ccccc3)[C@]1(C)C(=O)N2 | 8.9* | -4 | -18 | -10 | 14 | 6 | 9.6*
S=c1[nH]nc(C2CCCCC2)n1/N=C/C=C/c1ccccc1 | 9.2* | 0 | 2 | 6 | 17 | 19 | 11*
SMILES | ADAM17 inh | KLK7 zymogen act | PLCb3 inh | PLCg1 inh | ADAM10 inh | ADAM10 ctr | ADAM17 confirm
COc1ccc(Oc2cn[nH]c2-c2ccc(O)cc2O)cc1 | 7 | 0 | -2 | 2 | 11 | . | .
NC(=O)[C@H]1CC2(CC(c3cccc(NC(=O)COc4ccc(Cl)cc4)c3)=NO2)CN1C(=O)CC(c1ccccc1)c1ccccc1 (stereo not given in full) | 18* | 0 | 6 | 1 | 35* | 37* | 21*
CCN(C(=O)COC(=O)C1=COCCO1)c1ccccc1 | -1 | 0 | -3 | 3 | -1 | . | .
O=C1Nc2ccccc2/C1=C/c1cccnc1 | 1 | 0 | 9 | 2 | 9 | . | .
Cc1cc(NC(=O)CSc2cc(Cl)ccc2Cl)n(-c2ccccc2)n1 | 9.2* | 0 | 5 | 6 | 17 | 5 | 4
COc1ccc(Cc2nnc(N/N=C/c3ccc(O)cc3)[nH]c2=O)cc1OC | 9.3* | 0 | 6 | 6 | 9 | 3 | 5
Cc1nn(C)c(C)c1/C=C(\C#N)S(=O)(=O)c1ccc(F)cc1 | -5 | 0 | -1 | -3 | -9 | . | .
CSCCC(NS(=O)(=O)c1ccc(Cl)cc1)C(=O)OCC(=O)c1c(C)[nH]c2ccccc12 (stereo not given) | 9.7* | -1 | 3 | 3 | 20 | 29* | 17*
CCc1ccc(N(CC(=O)Nc2nc3ccc(C)cc3s2)S(=O)(=O)c2c(C)noc2C)cc1 | 9.7* | 0 | 0 | 0 | 16 | 46* | 26*
C#CCn1c(S(=O)(=O)Cc2ccc(F)cc2)nc(-c2ccccc2)c1-c1ccccc1 | 8.7* | 0 | 1 | 1 | 16 | 22* | 16*
CC(=O)N(CN1C(=O)c2ccccc2C1=O)c1ccccc1 | -4 | 0 | 1 | 2 | -2 | . | .
